Measured values: PubChem BioAssay
Active and inactive are the calls of the source.

Columns and labels:
[1] = test system: Human papillomavirus type 1a protein E7 (residues 44-93); assay: small molecules binding HPV E7 44-93 – biochemical, small-molecule microarray, residues 44-93, 635 nm fluorescence, primary screen (AID 1108); details: fluorescence 635 nm, higher = more signal;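 further: E7 fragment applied at 1 µg/mL in TBST for 1 h at 4 C; score combines spot fluorescence with its signal to noise ratio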
[2] = hepatitis C replication reporter changes, two-sided – Huh7 cells, luciferase reporter, HCV replication inhibitor project, primary screen (AID 1109); details: Huh7 HCV replicon luciferase reporter, 48 h; higher = more signal;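 further: huh7 hepatoma cells harbouring a luciferase neomycin HCV replicon reporter; luciferase luminescence as measure of HCV replicon replication; test concentration not given here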
[3] = target: Left-right determination factor 2 (Homo sapiens) (UniProt O00292); assay: small molecules binding LEFTY2 protein – biochemical, small-molecule microarray, 635 nm fluorescence scan, primary screen (AID 1110); details: higher = more signal
Chain of Left-right determination factor 2 (Homo sapiens) (O00292 whole entry, looked up): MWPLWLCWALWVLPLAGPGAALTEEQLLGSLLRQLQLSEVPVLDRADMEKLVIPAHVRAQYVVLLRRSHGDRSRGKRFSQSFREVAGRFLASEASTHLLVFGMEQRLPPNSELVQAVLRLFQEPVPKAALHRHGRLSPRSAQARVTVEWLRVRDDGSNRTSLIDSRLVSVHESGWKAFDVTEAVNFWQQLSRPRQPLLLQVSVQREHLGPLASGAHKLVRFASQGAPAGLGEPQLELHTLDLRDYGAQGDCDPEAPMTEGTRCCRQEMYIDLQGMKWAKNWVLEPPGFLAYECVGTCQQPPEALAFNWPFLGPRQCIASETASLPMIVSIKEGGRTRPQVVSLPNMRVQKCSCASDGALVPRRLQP

[4] = target: Calmodulin-1 (Homo sapiens) (UniProt P0DP23); assay: small molecules binding calmodulin-1 with EGTA – biochemical, small-molecule microarray, Cy5-labelled CALM1, profiling panel (AID 1111); details: Cy5-CALM1 binding fluorescence, higher = more signal;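 further: labelled calmodulin applied in Tris saline Tween buffer holding calcium plus EGTA and DTT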
[5] = target: Calmodulin-1 (Homo sapiens) (UniProt P0DP23); assay: small molecules binding Ca-loaded calmodulin-1 – biochemical, small-molecule microarray, Cy5-labelled CALM1, plus calcium, artefact control for SMM control-protein annotation, profiling panel (AID 1112); details: Cy5-CALM1 binding fluorescence, higher = more signal;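 further: score merges spot fluorescence with signal to noise from triplicate slides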
[6] = probe aWnt5a binding to arrayed compounds – biochemical, biotinylated probe, 635/667 nm fluorescence, primary screen (AID 1113); details: small-molecule microarray, higher = more signal;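 further: score merges 667 nm fluorescence intensity with signal-to-noise per printed feature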
[7] = probe aShh binding to arrayed compounds – biochemical, biotinylated probe, 635/667 nm fluorescence, primary screen (AID 1114); details: small-molecule microarray, higher = more signal;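 further: probe is biotin-labelled aShh protein from a stem cell growth factor screen; measures binding of labelled protein to compounds printed on the slide; score merges feature fluorescence at 667 nm with signal-to-noise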
[8] = probe aNog binding to arrayed compounds – biochemical, biotinylated probe, 635/667 nm fluorescence, primary screen (AID 1115); details: small-molecule microarray, higher = more signal;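 further: probe is biotinylated aNog protein used at 0.15 µg/mL for 1 h at 4 C; z-score combines 667 nm fluorescence of each spot with its signal to noise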
[9] = target: Torsin-1A-interacting protein 1 (Homo sapiens) (UniProt Q5JTV8); assay: compound microarray binding of lysate hLAP1 – cell lysate, small-molecule microarray, COS7 lysate, 635/667 nm fluorescence, primary screen (AID 1116); details: 635 nm fluorescence, higher = more signal
Chain of Torsin-1A-interacting protein 1 (Homo sapiens) (Q5JTV8 whole entry, looked up): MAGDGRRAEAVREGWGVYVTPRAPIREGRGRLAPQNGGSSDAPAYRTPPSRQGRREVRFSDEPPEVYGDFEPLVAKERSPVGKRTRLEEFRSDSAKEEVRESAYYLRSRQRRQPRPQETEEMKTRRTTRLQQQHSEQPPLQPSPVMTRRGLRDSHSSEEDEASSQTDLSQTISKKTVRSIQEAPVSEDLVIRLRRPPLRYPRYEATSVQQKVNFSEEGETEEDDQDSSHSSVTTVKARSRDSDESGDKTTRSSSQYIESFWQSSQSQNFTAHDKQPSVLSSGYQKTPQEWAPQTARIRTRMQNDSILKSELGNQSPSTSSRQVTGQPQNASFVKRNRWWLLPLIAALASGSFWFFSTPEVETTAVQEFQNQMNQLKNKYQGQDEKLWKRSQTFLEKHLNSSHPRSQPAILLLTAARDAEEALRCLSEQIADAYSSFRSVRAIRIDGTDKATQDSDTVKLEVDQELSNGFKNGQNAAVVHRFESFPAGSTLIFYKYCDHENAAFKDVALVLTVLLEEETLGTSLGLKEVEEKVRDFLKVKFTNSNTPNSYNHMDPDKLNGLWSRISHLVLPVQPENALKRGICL

[10] = target: Alpha-bungarotoxin (Bungarus multicinctus) (UniProt P60615); assay: compounds binding labelled alpha-BTX control protein – biochemical, small-molecule microarray, Alexa647 label, 635/667 nm fluorescence, artefact control for SMM control protein annotation, profiling panel (AID 1117); details: alpha-BTX-A647 binding fluorescence, higher = more signal
Chain of Alpha-bungarotoxin (Bungarus multicinctus) (P60615 whole entry, looked up): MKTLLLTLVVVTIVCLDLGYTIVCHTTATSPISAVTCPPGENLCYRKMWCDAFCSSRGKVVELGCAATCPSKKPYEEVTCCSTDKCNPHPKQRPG

Albumin (Bos taurus) = Albumin (Bos taurus) (UniProt P02769); assay: compounds binding labelled BSA control protein – biochemical, small-molecule microarray, Alexa647 label, 635/667 nm fluorescence, artefact control for SMM control protein annotation, profiling panel (AID 1118); details: BSA-A647 binding, fluorescence 635 nm, higher = more signal;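 further: score merges 667 nm emission intensity and signal-to-noise per printed compound spot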
Chain of Albumin (Bos taurus) (P02769 whole entry, looked up): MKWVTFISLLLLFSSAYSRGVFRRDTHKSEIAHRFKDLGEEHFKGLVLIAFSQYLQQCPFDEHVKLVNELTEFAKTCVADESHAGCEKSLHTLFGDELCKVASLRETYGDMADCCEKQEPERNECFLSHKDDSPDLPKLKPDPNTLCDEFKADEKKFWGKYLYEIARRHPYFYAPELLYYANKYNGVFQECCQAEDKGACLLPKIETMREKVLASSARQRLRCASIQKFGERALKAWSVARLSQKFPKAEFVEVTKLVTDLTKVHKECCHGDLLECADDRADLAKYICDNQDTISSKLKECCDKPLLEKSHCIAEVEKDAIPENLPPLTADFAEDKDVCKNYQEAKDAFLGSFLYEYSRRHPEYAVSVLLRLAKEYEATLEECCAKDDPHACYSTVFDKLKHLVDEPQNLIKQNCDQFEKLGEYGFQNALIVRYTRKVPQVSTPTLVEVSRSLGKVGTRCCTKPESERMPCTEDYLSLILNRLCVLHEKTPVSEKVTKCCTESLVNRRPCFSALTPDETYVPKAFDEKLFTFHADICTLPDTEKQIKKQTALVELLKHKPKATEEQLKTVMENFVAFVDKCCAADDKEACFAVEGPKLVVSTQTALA

[11] = probe aXIP binding to arrayed compounds – biochemical, NeuroSMM set, 635/667 nm fluorescence, primary screen (AID 1119); details: small-molecule microarray, higher = more signal, called active from +8 up or from −8 down;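 further: probe is the protein aXip251-270 applied at 1 µg/mL to compound-printed slides; binding of probe to printed compounds measured as 667 nm fluorescence plus signal to noise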
[12] = probe aNOTCH3 binding on compound microarray – biochemical, small-molecule microarray, 635/667 nm fluorescence, primary screen (AID 1120); details: higher = more signal;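 further: probe is a biotin-tagged antibody raised against NOTCH3 rather than NOTCH3 protein; score merges spot fluorescence near 667 nm with spot signal to noise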
[13] = probe aNOTCH2 binding on compound microarray – biochemical, small-molecule microarray, 635/667 nm fluorescence, primary screen (AID 1121); details: higher = more signal;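 further: score merges feature fluorescence read at 667 nm with its signal to noise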
[14] = target: Carbonic anhydrase 2 (Homo sapiens) (UniProt P00918); assay: compounds binding carbonic anhydrase 2 – biochemical, small-molecule microarray, Alexa647-labelled CAII, profiling panel (AID 1122); details: CAII-A647 binding fluorescence, higher = more signal
[15] = COS7 lysate on small-molecule microarray, probe aHis, 635 nm (AID 1123); details: COS7 cell lysate, fluorescence, higher = more signal;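 further: z-score combines 667nm fluorescence intensity with signal-to-noise per printed compound spot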
[16] = probe aLAP1 signal on lysate-treated microarray – cell lysate, small-molecule microarray, COS7 lysate, primary screen (AID 1124); details: probe aLAP1, fluorescence, higher = more signal;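 further: lysate comes from COS7 cells expressing LAP1 and is applied at 0.3 µg/mL; score merges spot fluorescence near 667 nm with signal-to-noise over triplicate slides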
Sam68 (KHDRBS1) = assay: compounds binding KHDRBS1 protein – biochemical, small-molecule microarray, 635 nm fluorescence, primary screen (AID 1125); details: higher = more signal;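 further: score merges 667 nm channel intensity with signal to noise over triplicate slides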
[17] = test system: Chordin-like protein 2 (CHRDL2); assay: compounds binding chordin-like 2 – biochemical, small-molecule microarray, 635 nm fluorescence, primary screen (AID 1126); details: fluorescence 635 nm, higher = more signal;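 further: printed compound slides probed with Chrdl2 protein at 4 µg/mL for 1 h at 4 C; score merges 667 nm emission intensity with signal to noise over three replicate slides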
[18] = target: Concanavalin-A (Canavalia ensiformis) (UniProt P02866); assay: compounds binding concanavalin A lectin – biochemical, small-molecule microarray, Alexa647 label, 635 nm, artefact control for SMM control protein annotation, primary screen (AID 1127); details: ConA-A647 binding fluorescence, higher = more signal;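 further: z combines 667 nm emission intensity with signal-to-noise across three replicate slides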
Chain of Concanavalin-A (Canavalia ensiformis) (P02866 whole entry, looked up): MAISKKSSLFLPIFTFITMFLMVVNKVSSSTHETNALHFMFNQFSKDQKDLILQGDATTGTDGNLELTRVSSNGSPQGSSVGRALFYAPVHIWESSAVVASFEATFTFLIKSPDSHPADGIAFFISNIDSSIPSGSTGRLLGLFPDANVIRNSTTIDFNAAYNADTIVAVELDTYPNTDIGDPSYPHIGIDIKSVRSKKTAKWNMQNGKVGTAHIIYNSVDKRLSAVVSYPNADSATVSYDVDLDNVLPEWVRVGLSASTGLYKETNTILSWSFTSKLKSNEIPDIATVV

SMILES	composite z-score [1]	z-score [2]	composite z-score [3]	composite z-score [4]	composite z-score [5]	composite z-score [6]	composite z-score [7]	composite z-score [8]	composite z-score [9]	composite z-score [10]	composite z-score (Albumin (Bos taurus))	composite Z-score [11]	composite z-score [12]	composite z-score [13]	composite z-score [14]	composite z-score [15]	composite z-score [16]	composite z-score (Sam68 (KHDRBS1))	composite z-score [17]	composite z-score [18]
CCOC(=O)C1=CC[C@@H](c2ccccc2)N(S(=O)(=O)c2ccc(C)cc2)[C@H]1c1cccc(OC)c1	1.09	-1.96	0.177	0.0295	0.622	0.0422	0.0898	0.266	0.854	1.3	0.909	1.15 (inactive)	0.199	0.137	0.422	0.899	0.0214	1.06	-0.0412	0.913
CN1C(=O)[C@@H]2[C@@H](CC(COc3ccccc3)=C([C@H](O)CCc3ccccc3)[C@@H]2CO)C1=O	-0.531	-0.113	0.0752	-0.548	-0.343	-0.243	-0.304	-0.398	0.0197	-0.278	-0.112	0.252 (inactive)	-0.0343	-0.201	0.0456	-0.492	-0.525	0.0336	0.0213	-0.0217
O=C1[C@@]23C=C(Br)[C@H](C[C@@H]2COC3)[C@@]12CO2	0.368	-2.52	0.531	-0.293	-0.87	-0.102	-0.0396	-0.172	0.245	0.53	-0.512	0.395 (inactive)	0.147	-0.153	-0.0903	0.301	-0.0796	0.206	0.532	0.459
CC(C)[Si]1(C(C)C)OCc2cc(-c3ccc(-c4ccc(Cl)c(Cl)c4)o3)nc(CCc3ccccc3)c21	-0.655	-0.826	0.198	-0.307	0.688	-0.054	-0.601	0.428	-0.395	-0.327	-0.176	0.182 (inactive)	-0.0362	-0.171	0.384	0.587	0.112	-0.0975	0.0164	-0.843
O=C1OCCC=C[C@H]2OC34C=CCN(c5ccc(Cl)cc5)C(=O)[C@H]3N(CCCCCCO)C(=O)[C@@H]4C12 (stereo not given in full)	-0.344	-0.476	-1.25	-0.869	-0.593	-0.152	-0.109	0.0422	-0.307	-1.35	-0.418	0.318 (inactive)	-0.122	-0.218	0.802	-0.328	-0.256	-0.156	-1.16	-0.941
COCCOC(=O)N1C(=O)[C@@]2(c3cc(C#CC4(O)CCCCCC4)ccc31)[C@H](c1ccc(OCCO)cc1)N1[C@H](c3ccccc3)[C@H](c3ccccc3)OC(=O)[C@H]1[C@@H]2C(=O)Nc1nc2ccccc2s1	1.22	-2.43	0.985	1.35	0.249	-0.006	0.214	0.721	1	0.968	0.729	0.526 (inactive)	0.5	-0.0009	0.161	0.804	0.388	1.3	0.58	1.11
